Bioassay records: PubChem BioAssay, National Center for Advancing Translational Sciences (NCATS)
Only some compounds are listed: those with a hit (about 6.5% of all), similar ones and a draw of the others.
LASV entry inh: inhibitors of Lassa virus binding or cell entry; Lassa virus pseudotype entry inhibition, cell reporter; 300,000 compounds, 1.2% hits; Potency, µM (series often up to 37.9 µM), without a hit: at the top dose activity change, negative = inhibition, actives largely listed as inhibitors; calls by dose curve; tested in HEK293 cells; further: potency means the concentration at half of the fitted maximal effect; nearly all actives have a fitted effect of over 50% in size
Vaccinia mCherry: inhibitors of vaccinia virus infection (mCherry reporter signal); 310,000 compounds, 0.63% hits; Vaccinia virus mCherry reporter infection, fluorescence; Potency, µM (highest dose often 36.5 µM), inactives show at the highest dose activity change, negative = inhibition, actives largely listed as inhibitors; AID 720579; calls by dose curve; tested in A549 cells; further: potency means the concentration at half of the fitted maximal effect; nearly all actives have a fitted effect of over 35% in size
FMDV antiviral: foot and mouth disease virus antiviral activity. AID 1159524. FMDV antiviral cell-based qHTS. 410,000 compounds, 1.2% hits. Potency, µM (doses to about 57.9 µM), for the others: at the top dose activity change, negative = inhibition, hits mostly inhibitors; calls by dose curve; tested in HEK293T cells; further: read-out not given here; potency means the concentration at half of the fitted maximal effect; nearly all actives have a fitted effect of over 45% in size
HCMV inh: human cytomegalovirus inhibition; HFF cells, HCMV-luciferase reporter, 72 h; stronger effect = lower value; activity change, negative = inhibition, % at 57.5 µM; 410,000 compounds, 4.5% hits; AID 1259415; in the data active means activity change below about -60%; inconclusive means no clear call, values can overlap the other calls; inactive means above about -39%
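HFF cells seeded 16 h at 37C, treated with compounds, infected with luciferase-reporter HCMV at MOI 1 PFU/cell; luciferase read at 72 h post infection, normalized to buffer-only and Salinomycin controls.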
VACV Venus inh: vaccinia inhibition (Venus reporter). Vaccinia virus Venus reporter expression, fluorescence. Potency, µM (doses to about 36.5 µM), inactives show at the highest dose activity change, negative = inhibition, usual class: inhibitors. 330,000 compounds, 0.46% hits. AID 720580; calls by dose curve; tested in A549 cells; further: potency means the concentration at half of the fitted maximal effect; nearly all actives have a fitted effect of over 30% in size
MARV entry inh: inhibitors of Marburg virus binding or cell entry; Marburg virus pseudotyped entry inhibition, cell reporter; AID 540276; 300,000 compounds, 1.8% hits; Potency, µM (series often up to 37.8 µM), for the others: at the highest dose activity change, negative = inhibition, usual class: inhibitors; calls by dose curve; tested in HEK293 cells; further: potency means the concentration at half of the fitted maximal effect
Numbers without * were called inactive; i = inactive; u = inconclusive; x = no result shown; ! = a repeat was not active; [ ] = dose if it differs, or a comment. On the % scale 0 is the no-effect control and ±100 the full control effect.

SMILES	LASV entry inh	Vaccinia mCherry	FMDV antiviral	HCMV inh	VACV Venus inh	MARV entry inh
CCCNC(=O)N1[C@@H]2CN(C(=O)Nc3ccccc3)c3ccccc3[C@@H]2[C@@H]1CO	x	x	x	-23	x	x
COc1ccc(-c2cnc3c(NC=O)cc(-c4cc(OC)c(OC)c(OC)c4)cn23)cc1OC	x	-12%	-17%	65	-25%	x
CCOc1ccc(NC(=O)Cn2nc(SC)c(S(=O)(=O)c3ccccc3)c2N)cc1	19%[46.1 µM]	-27%	-17%	2	-15%	x
Cc1cc(C)cc(NC(=O)NCCc2c(C)nn(C)c2C)c1	1%[46.1 µM]	-1%	6%	-2	-9%	x
CC(C)NC(=O)N1CCN(S(=O)(=O)c2ccc3c(ccn3C)c2)CC1	5%[46.1 µM]	4%	-7%	2	5%	x
O=C(COc1ccc2ccccc2c1)N1c2ccccc2Sc2ccccc21	u	x	-22%	16	x	u
Clc1cccc(CNc2cc(-c3ccccc3)nc3nncn23)c1	u	-4%	u	-62*	-25%	u
COc1ccc(/C=C/C(O)=C2/C(=O)NC3(C)CC2c2ccccc2O3)c(OC)c1OC (configuration not stated)	x	x	u	-65*	x	x
CCCN1C(C(=O)c2ccccc2)=C(OC(=O)COc2ccccc2)c2ccccc2S1(=O)=O	-18%[46.1 µM]	u	-4%	-88*	u	u
O=C(NCc1ccc(F)c(F)c1)c1ccc(-c2ccc(F)c(F)c2)c2ccoc12	x	-28%	-21%	-8	-20%	x
COc1cccc(CN(C)C(=O)c2cccc(S(=O)(=O)N3CCN(Cc4ccccc4)CC3)c2)c1OC	u	-8%	u	-74*	-22%	u
Cc1c(C(=O)OCC(C)C)[nH]c2c1C(=O)CC(c1ccco1)C2 (configuration not stated)	u	u	0%	-77*	u	u
COc1cc(-c2cccc(OC)c2OC)cc2c1OCCN(Cc1cn[nH]c1-c1ccc(Cl)cc1)C2	x	-9%	-17%	x	-26%	x
CC1CCN(S(=O)(=O)c2ccc3c(ccn3CCC(=O)NCc3ccccc3F)c2)CC1	-27%[46.1 µM]	-6%	22%	-10	-14%	x
Cc1cccc(N2CCN(C(=O)c3cn(C)c(=O)c4c3c3ccccc3n4C)CC2)c1C	6.5µM*	x	-3%	4	x	u
Cn1c2c(c(=O)n(C)c1=O)[C@@](NC(=O)C(C)(C)C)(C(F)(F)F)C(=O)N2	x	x	x	x	x	-3%
C=CCOC(=O)N[C@H](c1ccccc1)[C@H](C)C=CCC(=O)OC	x	x	x	x	x	9%[14.2 µM]
Cc1ccc(NC(=O)c2ccco2)c(NC(=O)COc2ccccc2)c1	0%	4%	-4%	-33	-12%	14%[46.1 µM]
O=C(Nc1cccc(S(=O)(=O)N2CCCCCC2)c1)c1cc(=O)c2ccccc2o1	-7%	-29%	20µM*	-5	-24%	u
CCOC(=O)[C@]12Cc3ccc(C)cc3[C@H]1N(C1CCCCC1)C(=O)c1cc(OC)ccc12	x	u	28µM*	-103*	u	x
O=C(NN=Cc1ccccc1O)c1cccc([N+](=O)[O-])c1	u	1.1µM*	20%	-97*	u	10µM*
COc1ccc(CNC(=O)CCc2nc(-c3ccc(C)cc3)no2)c(OC)c1	-19%[46.1 µM]	i	-3%	0	-6%	1%[46.1 µM]
CCc1ccc2oc(-c3cc(NC(=O)C(C)C)cc(C)c3O)nc2c1	-5%[46.1 µM]	2%	7%	-9	16%	u
Cc1ccc(-c2nnc(Nc3ccc4c(c3)OCO4)c3ccccc23)cc1S(N)(=O)=O	-28%	u	37%	-73*	-18%	u
O=C(CSCc1cnn(-c2ccccc2)c1-n1cccc1)NCc1ccc(F)cc1	4%[46.1 µM]	2%	-24%	4	-14%	-2%[46.1 µM]
SMILES	LASV entry inh	Vaccinia mCherry	FMDV antiviral	HCMV inh	VACV Venus inh	MARV entry inh
COc1cc(S(=O)(=O)N2CCOCC2)ccc1NC(=O)COC(=O)CC12CC3CC(CC(C3)C1)C2	16µM*	x	-16%	u	x	-65%
COc1ccc(NC(=O)C2CCCN(S(=O)(=O)c3ccc4c(c3)CCCC(=O)N4)C2)cc1OC (configuration not stated)	u	-11%	u	-10	-9%	x
COc1ccc(C=CC2=CC3(C)CC2(C)C(c2ccc(OC)cc2)CC3=O)cc1 (configuration not stated)	x	x	x	x	x	-13%[14.2 µM]
Cc1cc(C)c2sc(NNC(=O)c3ccc(S(=O)(=O)N4CCc5ccccc5C4)cc3)nc2c1	12µM*	4.5µM*	u	-106*	7.9µM*	u
COc1ccccc1/C=C\C=N\n1c(-c2ccc(Cl)cc2)n[nH]c1=S	10µM*	i	50%	u	-24%	-17%
Cc1ccc(-c2nnc(SCC(=O)N/N=C/c3ccccc3C(=O)O)n2-c2ccccc2)cc1	x	x	x	15	x	x
COc1cccc(CNC(=O)c2c(OC)cc(=O)n3c2CCN(C(=O)C2CC=CCC2)CC3)c1 (configuration not stated)	x	-16%	2%	x	-10%	x
Cc1cccc(CNC(=O)Cn2c(-c3cccs3)cc3ccccc32)c1	-1%[46.1 µM]	-19%	-19%	6	6%	x
CCc1ccc(NC(=O)c2ccc(NS(=O)(=O)c3c(C)noc3C)cc2)cc1	-11%[46.1 µM]	-8%	-2%	-9	-5%	20%[46.1 µM]
Cc1cc(C)c2nc(NC3=NCN(CCN4CCOCC4)CN3)nc(C)c2c1	x	x	x	x	x	2%
Cc1cc(Br)ccc1NC(=O)C(Cc1ccccc1)NS(=O)(=O)c1ccc(Br)s1 (configuration not stated)	-1%[46.1 µM]	-18%	-18%	-104*	-20%	3%[46.1 µM]
O=S1(=O)CCC(NC(=S)SCCOc2ccccc2)C1 (configuration not stated)	x	x	14µM*	-69*	x	x
COc1ccc(N(CC(O)Cn2c3ccccc3c3ccccc32)S(=O)(=O)c2ccccc2)cc1 (configuration not stated)	-4%	x	u	-78*	u	u
Cc1ccc([C@@H]2CC(=O)[C@@H]3CN(S(=O)(=O)c4ccccc4C)[C@H](c4ccc(Cl)cc4)C[C@@H]3N2S(=O)(=O)c2ccc(C)cc2)cc1	x	-22%	u	-94*	-29%	x
C=CCN(CC=C)C(=O)c1cc2ccccc2c(=O)o1	13%	i	-22%	-63*	-15%	-3%
COc1ccc(OC)c(C2C3=C(COC3=O)Nc3cc4c(cc32)OCO4)c1 (configuration not stated)	-33%	x	-22%	-84*	x	0.26µM*
Nc1nc2[nH]cc(CCc3ccc(C(=O)N[C@@H](CCC(=O)O)C(=O)O)cc3)c2c(=O)[nH]1	x	u	x	x	-12%	x
